One assay has as its system Plasmodium falciparum. The assay is described as follows: GSK_TCMDC: Inhibition of Plasmodium falciparum 3D7 in whole red blood cells, using parasite LDH activity as an index of growth. Test compounds present at 2uM. The assay is classed as functional.
Regarding `CC(=O)Nc1cc(C(=O)Nc2ccc(C3=NCCN3)cc2)ccc1C(=O)Nc1ccc(C2=NCCN2)cc1.Cl`, the Inhibition is recorded as 96%.

The compound `O=C(Nc1cccc(-c2nn3ncccc3c2-c2ccnc(Nc3cccc(-c4cnco4)c3)n2)c1)c1c(F)cccc1F` displayed an Inhibition of 97%. Consider `CC(=O)Nc1ccc(S(=O)(=O)Nc2c(C)cc(Cc3cnc(N)nc3N)cc2C)cc1`, for which the Inhibition is listed as 94%.

In a further assay the test system is Plasmodium falciparum. The experiment in a line: GSK_TCMDC: Inhibition of Plasmodium falciparum Dd2 in whole red blood cells, using parasite LDH activity as an index of growth. Test compounds present at 2uM. The class given is functional.
As for `COc1ccc2c(=NN=C(C)c3ccccn3)cc(C)[nH]c2c1`, the Inhibition is reported as 51%.

As for `Cn1nc(-c2ccc(Cl)cc2)c2cc(C(=O)NCCN3CCOCC3)sc21`, the Inhibition worked out at 29%. `Cc1csc(-c2nc(NCCc3c(C)noc3C)ncc2-c2ccsc2)n1` gave an Inhibition of 82%.

In turn, `CC(Nc1ccc2c(c1)CCC2)C(=O)Nc1cc(C(F)(F)F)ccc1N1CCOCC1` (configuration not stated) came in with an Inhibition of 100%. The compound `O=C(Nc1cccc(Cl)c1Cl)N[C@H]1CCN(CCCCCNC(=O)C2CC2c2ccc(Cl)c(Cl)c2)C1` (some centres not stated) showed an Inhibition of 0%. On the same count and under the same terms, the same measure for `Cc1cc(N2CCCC2=O)ccc1-c1ccc(C(=O)N2CCC(Oc3cccc(Cl)c3)CC2)cc1`: 98%.

As for `COc1ccc(C(=O)N2CCN(c3ccc([N+](=O)[O-])c(NC4CC4)c3)CC2)cc1Br`, the Inhibition came out at 68%. With `COc1cc2nc(NCCn3nc(C)cc3C)nc(NCCc3ccccc3)c2cc1OC`, the Inhibition came to 100%.

Consider `Cl.Cn1c(/C=C/C(=O)NC2CCC(CCN3CCc4ccc(C#N)cc4CC3)CC2)cc2ccccc21` (configuration not stated), for which the Inhibition came out at 29%.

In turn, `COc1ccc(CNC2Cc3ccccc3C2)cc1-c1ccc(OC)c(S(=O)(=O)NCCN2CCCC2)c1.O=C(O)C(F)(F)F` displayed an Inhibition of 97%. As to `COc1ccc(S(=O)(=O)NCC2CCCN(CCCCCNC(=O)/C=C/c3ccc(Cl)c(Cl)c3)C2)cc1` (configuration not stated), the Inhibition is given as 1%. As for `Cc1onc(-c2c(F)cccc2Cl)c1C(=O)Nc1ccccc1I`, the Inhibition is reported as 52%.

`O=C(Nc1cccc(N2CCC(NCCCn3ccnc3)CC2)c1)c1cccc(C(F)(F)F)c1` registered an Inhibition of 2%.

In turn, `CCC(CC)n1c(C)cc2c3c(N)nc(N)nc3ccc21` displayed an Inhibition of 95%.

Compound `CC1Cc2ccccc2N1S(=O)(=O)c1cc(OCC(F)(F)F)ccc1OCC(F)(F)F` (configuration not stated) gave an Inhibition of 95%. Compound `Cc1ccc(F)c(OCC2CCCN(c3ccc(C(=O)NC4CC4)cn3)C2)c1` (configuration not stated) registered an Inhibition of 94%. `O=S(=O)(c1ccccc1C(F)(F)F)C1CC2CCC(C1)N2S(=O)(=O)c1ccc(Cl)c(C(F)(F)F)c1` (configuration not stated) gave an Inhibition of 99%. Consider `Cc1cc2nc(-c3ccc(/C=C/C(=O)NCCc4ccccc4)cc3)[nH]c2cc1C`, for which the Inhibition is 13%. Still for that read-out and setting: the value for `O=C(/C=C/c1ccc(Cl)c(Cl)c1)NCCCCCN1CCCC(CNS(=O)(=O)c2ccc(F)cc2)C1` (configuration not stated) was 7%; that for `N#Cc1cccc(CN2CCCN(Cc3ccc(C(=O)Nc4ccc(Cl)cc4)cc3)CC2)c1.O=C(O)C(F)(F)F` was 21%. The same measure, in the same setting: the value for `CC(=O)c1sc(NC(=O)Nc2ccc(C)cc2C)nc1C` was 68%; that for `CC(=O)c1c(C)[nH]c(C(=O)Nc2ccc(-c3nc4ccc(C)cc4s3)cc2)c1C` was 40%.

On to `O=S(=O)(c1cc(Cl)c(Cl)cc1Cl)N1CCCCC(c2ccc(C(F)(F)F)cc2)=N1`, for which the Inhibition worked out at 99%. `COc1cc(NC2=C(c3ccccc3)C(=O)c3ccccc32)ccn1` yielded an Inhibition of 96%.

Compound `Cc1ccccc1C1CCN(C2CCC(NC(=O)/C=C/c3cc(C(F)(F)F)ccc3F)CC2)CC1` (configuration not stated) returned an Inhibition of 45%. Compound `COc1cc2nc(N3CCC(CNC(=O)c4ccc(NC(=O)c5ccc(Cl)cc5)cc4)CC3)nc(N)c2cc1OC` gave an Inhibition of 100%. `CNC(=O)NC1CCN(Cc2c(-c3cccs3)nc3ccccc3c2C(=O)N[C@@H](C)C2CCCCC2)CC1` gave an Inhibition of 97%. In turn, `CCCCCCN1CCN(Cc2cccc(NC(=O)c3cc4ccccc4o3)c2)CC1.O=C(O)C(F)(F)F` showed an Inhibition of 83%. The compound `O=C(Nc1ccc(Cl)c(Cl)c1)Nc1ccc2c(c1)CCNCC2.O=C(O)C(F)(F)F` displayed an Inhibition of 37%. Turning to `COc1ccc(CCN2CC[C@H](Nc3nc(-c4ccc(F)c(F)c4)nc4ccccc34)C2)cc1S(N)(=O)=O.Cl`, the Inhibition came out at 64%. Regarding `CC(CN(C)C)C(=O)Nc1ccc(-c2csc(-c3nc4ccccc4[nH]3)c2)cc1` (configuration not stated), the Inhibition was 19%.

Turning to `O=C(Nc1cccc(-c2ccc(-c3nc4cc(F)ccc4[nH]3)cc2)c1)c1cccnc1`, the Inhibition is 92%. Take `N=C(N)Nc1nc(-c2cccc(NCCCCCCCCON3C(N)=NC(N)=NC34CCCCC4)c2)cs1.O=C(O)C(F)(F)F`: the Inhibition is recorded as 42%.

`CCOc1ccc(C2CCN(CCN3CCC(NC(=O)c4ccc(-c5ccc(C(F)(F)F)cc5)cc4)CC3)CC2)c(OCC2CC2)c1` gave an Inhibition of 65%.

The Inhibition is the change of the read-out against control, counted positive when it falls. High values mean strong suppression, low ones little suppression.

The values are drawn from ChEMBL document CHEMBL1157539, “Thousands of chemical starting points for antimalarial lead identification” (Nature, 2010).
